# HCV inhibitor = blocks hepatitis C virus; AID 651820; hit rate 3.4% among 340,000; Potency, µM (top dose mostly 41.8 µM), for the others: at the top dose activity change, negative = inhibition, usual class: inhibitors; Huh7.5.1 HCVcc-Cre infection, luciferase reporter, 44 h; active means well fitted inhibition curve with a large enough effect; inconclusive means small, poorly fitted or top-dose-only effect, or another doubt; inactive means no such curve, though single readings can be large or run the other way; further: potency means the concentration at half of the fitted maximal effect
#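 Whole-lifecycle infectious HCVcc-Cre system; cells 1,000/well, compound then virus (~0.5 moi) added 4 h after plating, 44 h culture. Luciferase read 15 sec following 15 min substrate incubation, room temp.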
# MARV entry inh = inhibitors of Marburg virus binding or cell entry; hit rate 1.8% among 300,000; Marburg virus pseudotyped entry inhibition, cell reporter; AID 540276; Potency, µM (series often up to 37.8 µM), for the others: at the highest dose activity change, negative = inhibition, most hits filed as inhibitors; calls by dose curve; tested in HEK293 cells; further: potency means the concentration at half of the fitted maximal effect
# LASV entry inh = blocks Lassa virus binding to or entry into cells; hit rate 1.2% among 300,000; Lassa virus pseudotype entry inhibition, cell reporter; Potency, µM (titrated, usually from 37.9 µM), without a hit: top-dose activity change, negative = inhibition, actives largely listed as inhibitors; calls by dose curve; tested in HEK293 cells; further: potency means the concentration at half of the fitted maximal effect; nearly all actives have a fitted effect of over 50% in size
# HCMV antiviral = blocks human cytomegalovirus replication; HFF cells, HCMV-luciferase reporter, 72 h; active compounds read low; hit rate 4.5% among 410,000; AID 1259415; activity change, negative = inhibition, % at 57.5 µM; in the data active means activity change below about -60%; inconclusive means no clear call, values can overlap the other calls; inactive means above about -39%
#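 Human foreskin fibroblasts infected with luciferase-reporter HCMV at MOI 1 PFU/cell, compounds at two doses. Luciferase measured 72 h post infection; normalized to buffer-only basal and Salinomycin (10uM) controls.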
# FMDV inh = foot and mouth disease virus antiviral activity | Potency, µM (top dose mostly 57.9 µM), for the others: at the top dose activity change, negative = inhibition, actives largely listed as inhibitors | FMDV antiviral cell-based qHTS | hit rate 1.2% among 410,000; calls by dose curve; tested in HEK293T cells; further: read-out not given here; potency means the concentration at half of the fitted maximal effect; nearly all actives have a fitted effect of over 45% in size
# An asterisk follows results filed as active; ? = inconclusive; / = no result given; [ ] = remark or other dose. The list is not random: actives were taken first. Their share in the collection is about 7.9%. On the % scale 0 is the no-effect control and ±100 the full control effect.
SMILES,HCV inhibitor,MARV entry inh,LASV entry inh,HCMV antiviral,FMDV inh
Cc1ccc(NS(=O)(=O)c2ccc(C)c(NC(=O)c3ccc(S(=O)(=O)N4CCCCCC4)cc3)c2)c(C)c1,/,/,/,-64*,-18%
CCCNC(=O)N1[C@H]2CC[C@@H]1C(C(=O)OC)=C(c1ccc(F)cc1F)C2,10%,/,/,-16,-3%
COc1ccc(OC(=O)c2nc(SCc3ccc(C)cc3)ncc2Cl)cc1,/,-5%[46.1 µM],20%[46.1 µM],-24,-1%
COc1ccc(C(NC(=O)C(C)C)c2ccc3cccnc3c2O)cc1 (configuration not stated),2µM*,?,2.5µM*,-99*,?
COc1ccc(NS(=O)(=O)c2cccc(C(=O)N3CCN(S(=O)(=O)c4ccccc4)CC3)c2)cc1,10µM*,/,/,17,?
CN1c2ccccc2[C@@]2(O)C(=O)[C@@]1(C)[C@H]1Cc3ccccc3[C@H]12,/,0%[14.2 µM],/,/,/
Cc1ccc(S(=O)(=O)N2CCCc3cc(NC(=O)c4ccc(F)c(F)c4)ccc32)cc1,/,/,-2%[46.1 µM],-18,-21%
CCCCCc1cc(O)c2c(C)cc(=O)oc2c1,11µM*,-85%,?,-105*,0%
O=C(O)c1ccccc1NC(c1ccccc1)c1ccc2cccnc2c1O (configuration not stated),?,?,?,-31,?
COCc1cc(N2CCN(C(=O)OC(C)(C)C)C[C@H]2C)ccc1N1CC[C@H](O)C1,/,/,/,47,/
OCCN(CCO)c1ccc(C(c2ccccc2Cl)c2ccc(N(CCO)CCO)cc2Cl)c(Cl)c1,?,-27%,11µM*,/,40µM*
Cc1csc(N(C(=O)c2cccc(S(=O)(=O)N(C)C)c2)c2ccccc2)n1,12%,3%,?,-3,8.9µM*
CC(C)(C)CN1CCN(Cc2nc(-c3ccc(F)cc3)cs2)CC1CCO (configuration not stated),2.2µM*,?,-11%,-64*,?
CCOC(=O)/C(C#N)=C(/C)c1ccc(OC)cc1,32µM*,-7%[46.1 µM],1%,14,0%
COc1cc(C2=NOC(C(=O)NCc3ccc(F)cc3)C2)cc(OC)c1OC (configuration not stated),?,?,-15%,-84*,-9%
COc1cc(-c2nc3ccc4ccccc4c3c3c2CCC3)cc(OC)c1OC,5.6µM*,-17%,-21%,41,?
NC(=O)C1(N2CCCCC2)CCN(C(=O)CSc2nc(C(F)(F)F)cc(=O)[nH]2)CC1,12%,29%,-2%,-65*,-17%
O=C1NC(c2ccccc2)Nc2c1sc(=S)n2-c1ccccc1 (configuration not stated),0%,21%[46.1 µM],-7%,-104*,?
Cc1cc(=O)oc2cc(O)cc(O)c12,-23%,/,/,3,-18%
N#Cc1ccc(-c2cn(-c3ccccc3)c3[n+]2CCCS3)cc1,0%,9%[46.1 µM],2%,-5,-4%
COc1cccc(NC(=O)CSc2nc3c(sc4ccccc43)c(=O)n2CCN(C)C)c1,?,?,?,57,-9%
CCN1C(=O)[C@@H]2[C@H]3[C@H](O)[C@H](O)CC(=NO[C@H](C)CN4CCCc5nc(C)c(C)cc54)[C@@H]3CC[C@H]2C1=O,/,2%[14.2 µM],/,/,/
CCOC(=O)Cc1csc(NC(=S)NC(=O)c2ccccc2)n1,-9%,7%,0%,-65*,0%
COc1ccc(Cl)cc1Nc1nc(C)cc(=O)[nH]1,10µM*,-7%,9%,40,-14%
CC[C@H]1CN2CCC1C[C@H]2[C@H](O)c1ccnc2ccc(OC)cc12 (some centres not stated),3%,/,/,-68*,-26%
SMILES,HCV inhibitor,MARV entry inh,LASV entry inh,HCMV antiviral,FMDV inh
O=C(c1cc(COc2cccc(C(F)(F)F)c2)on1)N1C[C@H]2CC[C@H]1C2,-21%,?,-9%,-13,1%
COc1ccc(S(=O)(=O)N2CCCCCC2)cc1C(=O)OCC(=O)NC1CCS(=O)(=O)C1 (configuration not stated),7%,/,/,-38,-5%
Cc1cc(NC(=O)COC(=O)Cn2[nH]c(=O)c3ccccc3c2=O)c([N+](=O)[O-])cc1C,17%,?,4%,-20,-9%
CCOC(=O)CC(NC(=O)c1ccco1)c1ccc(C)cc1 (configuration not stated),-6%,-5%,9%,-3,-5%
COc1cccc(C(C(=O)NC2CCCC2)N(CCC(C)C)C(=O)CCC(=O)Nc2cc(C)on2)c1 (configuration not stated),-5%,?,?,-66*,-17%
CCC1C(=O)OC[C@@H]1Cc1cncn1C (some centres not stated),/,-6%,/,/,/
O=C(Nc1ccn(-c2ccccc2)n1)c1ccc(Cl)cc1,7.1µM*,?,-4%,-34,-18%

# Screens deposited in PubChem by National Center for Advancing Translational Sciences (NCATS).
